Experimental data as given in PubChem BioAssay AID1508600 (Functional Genomics Laboratory (NCATS/FGL), 2020).
About 3,700 (7%) of roughly 53,000 sequences were called active.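 Rule for the calls: active = gene knockdowns whose robust z-score for IL-1 alpha signal is at least 2 or at most -2, so actives lie on both sides; inactive = the rest.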 Many of the other results were omitted from the sample, so actives are more common in it than they were.

Assay: Components of the Cytosolic LPS Sensing Pathway: Gene Identification via Genome-wide siRNA Screen;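 note: robust z of the log signal after scaling to non-targeting control siRNA wells of the plate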
Settings: RAW264.7 macrophages, IL-1a HTRF, actives lie on both sides, screened at 100 nM (by protocol), cells primed 5 h with Pam3CSK4 first
Method in brief: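 Knockdown: 100 nM siRNA, 48h, RAW264.7. Stimulation: Pam3CSK4 5 h, then LipidA via TransIT-TKO 24 h. Output: supernatant IL-1a HTRF, negative-control-normalized, log robust z-score; viability by CellTiter-Glo.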

z-score, inactive:
CCAGCAAAAUCACUUAAUATT against Emb -0.648
GGUUACGAAGAUUAAUGUGTT against Crk 1.27
GGUGGACAAGAUGAUGGAATT against Gps2 1.92
GGCCACCUUCUUUGAGGUATT against Snai1 1.11
CGGAUGAGGUUUCUUUUAUTT against Phkb 0.415
GGUCUUGGUCCCUGAGAAATT against Ddit4l 0.23
GGUGGAACAACUGUUUCAATT against Dyrk3 0.541
GGAGCUAGCUGAGUUCAUGTT against Arhgap4 1.22
CCACCCACUAAACCUAAAUTT against Pcolce 0.136
GGAAAGAAGGUGAACAACATT against Phax 1.96
GGUGUGGGAUUUCUACACUTT against Sbf1 0.0854
CGUGUGUUUUACCCUAAAATT against Zfp947 0.404
GGAACACGAAUCAUUUAUGTT against Eif4ebp2 0.351
GGGAGCAAAUGUAAUUUAUTT against Tbpl1 0.842
GGUUCGCCCUUGGAAAUGGTT against Dmap1 -0.258
CGUUUCCUGCUCAAAUCCUTT against Abhd2 -1.17
GCCCACACUUGCUAAUGAATT against Ppp1r26 0.468
GAUGGACAGAAAUCAGGAGTT against Arap1 0.208
GGGUCAUUUCCUAUGCAGGTT against Olfr866 -1.24
GGAAAAAUCAAAAGUGUUGTT against Tamm41 -1.55
GCUACAGCUUCAAUUAAAUTT against Birc6 0.135
CCAAGUAUAGCUCACAUAATT against Slc17a4 -1.7
GGUUCAAGUGCAUUGCUUCTT against Rab34 0.979
GGCAGACGGUAAUAAACAUTT against Ralgapb -1.08
GGUGAUGUCCUAUUUCAAATT against Erp27 0.302
GGAACGAAGUCUGAAACACTT against A730018C14Rik -1.89
GGAAGAAUGUAAGUAUACCTT against Zscan12 1.68
GGUGAUGGCUGUUCCUUUCTT against Zdhhc2 0.533
GGGCAGAACUGCAUGAGAATT against Acp1 -0.176
GGCAGCCUGAACAUCAAUGTT against S100a13 1.47
GGUCAUUGGUAGGUCCACUTT against Rusc2 0.338
CCCUCUGGAUGGAUCUUCATT against Fbp2 -1.3
GGCUGUUACAAGAACGUAGTT against 5031434C07Rik -1.99
GGAGAACGUGGUACAAAGUTT against Sncg -1.27
GAACUUUGCCAUUGAUUUGTT against Ndufs6 1.63
GGACGAUGGUUCCUGAAAATT against Snap91 -1.39
CCAUUUGAUCAAGCUUUAGTT against Spock3 0.0957
GGUCAUCGAAUCUGGAGUATT against Pyroxd1 -0.282
GGAUAAACGGACAGGCCCATT against Socs2 0.282
CGAUGGAAGCACUUAUUUATT against Lep 0.984
GGAACUUAGAAGUUUACAATT against Caml -0.0418
GGUAAUGAUCCAUUCACCATT against Ly75 -1.47
GGAUUUUGAAUUAUGGGAUTT against Relch -0.0955
GGCCUUGUAUAAAACACAUTT against Pah 0.293
CGGAUUGUAAAGAACUGCATT against Sfrp1 -0.0934
GGACUUCUAGAGAAGAAGCTT against Gpn2 0.0803
CCAGGAUUCCGACUGAAUCTT against Oscp1 -0.367
GGAGCUUUUAAGAAUGUGGTT against Ireb2 -1.57
GGUAUUCCAAUAACUGUACTT against Fip1l1 -0.269
GCGCAAUAAUCAGACGGUUTT against Zhx2 -0.624
GCAACCAUUCUGGUAUUACTT against Zfp108 0.904
CCUAAGGCAAUCCCUAUUGTT against Gprasp1 -0.424
GCUCCAACAAGGCAUAAAATT against Dis3 -1.71
CCUUUUAUAACUGCUCUCUTT against Jpt2 -1.01
GGAGUUGCCUCUGAAGACCTT against Ccm2l 0.797
GGCAAUCUCCUUUAAUUGATT against Zfp329 0.237
GCCCUGUAUUUUGAAUUACTT against Bmpr1b 0.0161
GCCGUGAUCGACUUGAAUATT against U2af1 0.763
CCGAUUAAAAGAGUGUUUGTT against Nudt8 1.85
GGCGGCACGUUCACCUAAATT against Rnps1 1.86
GGAUCAGACAUGCAAGAGGTT against Xlr5c -1.81
GGAUCUAUGGACGACCUUCTT against Kcnj10 -0.643
GGAUCUGUAUUGUAAACAATT against Pcmtd2 0.463
GGCAGAGAAAAGGACCUUUTT against Mcts2 -1.32
GGGACCCAAGGAUAUGAAUTT against Rbsn 0.6
GCACAGCUUUUUGGAUCUGTT against Zfyve26 -0.75
CGGAACACCAAUAAGAGAATT against Hgd -0.667
GGUAGUUCAGAUCUGAUUUTT against Svep1 0.599
CCUUUAUUUCUGUGAAUCUTT against Olfr1467 0.631
GGUAUAUCCCUCACAAAAGTT against Dnah2 -1.69
GGUGUAAAGUAAUCAAGGCTT against Dbx2 0.453
CGUCAUAAAGAAUAGUUCCTT against Ncoa4 0.965
GGCCAACCUACUUUUCUGGTT against Mgll -1.18
CCUGUGAGGCCAUUGAUUCTT against Acsbg1 -1.33
GGACAUUGCAUUGCUCAUGTT against Sec1 -0.526
GGAAGGUACCAGGUGAUUGTT against Nmnat3 -1.89
CCUCAAGGAACUGAAUGCCTT against Olfr1320 0.0261
GCCACAAUGUCCAAAAUUATT against Rab6a -0.271
GGCUGCUCGAAUCAGUCAUTT against Slc27a3 0.237
GGAGCGAGUAGACAUUCUGTT against Rdh13 1.72
GGAAGAUCCAUUUAAUGUATT against Eps15 1.14
GGUUUUGUUAUGGUAAGUCTT against Vdr -0.573
GCAGUAUGGGACUAUGCUUTT against Cp -0.0969
GGAGCUCCAUGACAUGUUUTT against Stx3 -0.37

z-score, active:
CCCUCAACUUUCAGAUCAGTT against Naa10 2.81
GGAGGACAAUGAGGACGAUTT against Chrac1 2.1
GGUCAUCAAUGCCACAGCUTT against Lpo -2.24
GGAGAACUCCAGGUUGGCATT against Eaf1 -2.03
GGACCAGAAACCGUGAUAATT against Immp2l 3.96
GGUUUGUCAACAAGUGUCATT against Dicer1 -2.17
GGUGAAGGUGAACAAGGACTT against Myh9 2.92
GGAGUUUGCCAGUCAGAUCTT against Ralgps1 -2.11
GGCAAUGGAAGUUGGAACATT against Ptch1 -2.15
GGUAAAGAAAUCCUUCAAATT against Syt6 2.1
GGAGAAAGAGCAGAGUCUGTT against Cep250 -2.04
GGCCACAAAGACUCUGUGATT against Aamp -2.25
GGACCGGUGUAAGCUUCGATT against Hinfp 2.05
GGUAUGUAACGGUAUUUAATT against Gja1 2.66
GGGAGACCUGCUACUAUUGTT against Gtf3c2 2.58
GCACUGGAAAUUGUAUAAATT against Hyal6 2.19
CCGGCUAUGAAGAUGAGUATT against Cox6a1 3.21
GCUGCUAUCCAGAAGGUAUTT against Egr2 -2.04
GCUCUGUUAAGGAAGAACATT against Safb2 2.02
GGUUUGUCAGGUUCUAAAATT against Atf1 2.34
GGACAAUUGAAAACUGCCUTT against Gpd1 2.95
GGAUCCUUACAAUAACAUUTT against Mmut 2.04
GGGCUCCUUUUUUUUUUUUTT against Frat1 -2.55
GGAGCACAAUAGUAAACUATT against Polr1a 2.78
